For 40 molecules, growth results are on record in PubChem BioAssay (NCI).

Compounds without any hit were thinned out: in the full panel of roughly 83,000, 20% have a hit.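 Note: values are percent growth. 100 is the growth of untreated cells, values between 100 and 0 indicate rising inhibition; between -100 and 0 indicates cell death.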 A number with no mark means an inactive call. Active and inactive are the calls of the source.

The test deals with MDA-MB-435 melanoma. In words: NCI-60 one-dose screen, 48 h (100 = growth as untreated, 0 = no growth, -100 = all killed). The settings on record: 10 µM unless noted. On the procedure: Growth inhibition of the MDA-MB-435 human Melanoma tumor cell line is measured as a screen for anti-cancer activity. Cells are grown in 96 well plates and exposed to the test compound for 48 hours. Compounds are tested at a single concentration, which is 10^-5 M for most compounds. The reported endpoint is percent growth (GI% or GIPRCNT), where numbers from 0 - 100% represent growth inhibition, and numbers from -100% - 0 represent cell death. For example, a value of 40 represents 60% growth inhibition. A value of 0 means no net growth occurred over the course of the experiment. A value of -40 indicates 40% of cells at the beginning of the experiment died by the end of the experiment. A value of -100 means all cells are dead at the end of the experiment.
NCI-60 Human Tumor Cell Lines Screen was performed using the standard one-dose NCI protocol, which is described in more detail at https://dtp.cancer.gov/discovery_development/nci-60/default.htm.
Compounds with GIPRCNT values below 10 were considered active. Activity score was based on GIPRCNT using the following formula: […]
Score is 0 for GIPRCNT values of 100 or above, 50 for GIPRCNT values of 0, and 100 for GIPRCNT values of -100.
With `Nc1c(F)cc(-c2nc3cc(F)ccc3[se]2)cc1F`, the growth is 106%.
For `O=C1NC(=O)C(=Cc2cn(CCCCCCn3c4ccccc4c(=O)c4ccccc43)c3ccccc23)C(=O)N1`, the growth is 102%.
`C=CCCCCCCCCC(=O)[O-].C=CCCCCCCCCC(=O)[O-].[Zn+2]`: the growth is 100%.
As for `C[C@]12CC[C@H]3[C@@H](CC4SC(N)=NC45C/C(=N/NC(N)=O)CC[C@]35C)[C@@H]1CCC2=O` (stereo not given in full), the growth was -58.8% (active).
To `CC(=O)Oc1ccccc1C(=O)NCCC[Se]C#N` belongs 3.02% (active); to `CC[C@H](C)[C@H](NC(=O)[C@H]1CCCCN1C)C(=O)N(C)[C@H](C[C@@H](O)c1nc(C(=O)N[C@@H](Cc2ccccc2)C[C@H](C)C(=O)O)cs1)C(C)C`, 18.9%.
`CC12CCC3C(CCC4=CC(=O)CCC43CF)C1CCC2=O` (stereo not given): the growth is 100%.
In the case of `CC[C@H](C)[C@H](NC(=O)[C@H]1CCCCN1C)C(=O)N(C)[C@H](C[C@@H](OC(C)=O)c1nc(C(=O)N[C@@H](Cc2ccccc2)C[C@H](C)C(=O)OC)cs1)C(C)C`, the growth was -35.3% (active).
To `O=C1Nc2ccccc2C2c3cccn3-c3ccccc3CN12` (stereo not given) belongs -15% (active); to `Fc1ccc2c(c1)c(-c1nc(-c3c[nH]c4ncccc34)cs1)cn2CCCCN1CCCCC1`, -87.2% (active); to `CN[C@]1(c2ccccc2Cl)CCCC[C@H]1NCCCN1CCN(C)CC1`, 103%.
Take `CCCCCCCCOC(=O)CCN1CC1`: the growth is 105%.
For the molecule `CSc1nc(Cl)cc(N2CC2)n1`, the growth is 116%.
In the case of `COC(=O)CCC1=C(C)c2cc3[n-]c(cc4nc(cc5[n-]c(cc1n2)c(CCC(=O)OC)c5C)C=C4C)cc3C.[Cd+2]`, the growth is 23.1%.
`COC[C@@H]1C[C@@]2(C)[C@@H](CC[C@@H]3[C@@H]2CC[C@@]2(C)[C@H]3CC[C@]2(C)O)CC1=O`: the growth was 108%.
To `O[C@H](CN1CC1)[C@@H](O)CN1CC1` belongs 78.3%.
`ClCCN(CCCl)c1ccc(/C=N\N=C\c2ccc(N(CCCl)CCCl)cc2)cc1`: the growth is 27.4%.
As for `O=C1C(=Cc2cn(Cc3ccccc3)c3ccccc23)C(=O)N(Cc2ccccc2)C(=O)N1Cc1ccccc1`, the figure is 108%; as for `CC1=C([Te]c2ccc(O)cc2)C(=O)c2ccccc2C1=O`, -76.7% (active).
As for `N#CC1(C#N)C(c2ccc(N(CCCl)CCCl)cc2)OC23CCCCC2C1(C#N)C(=N)O3` (stereo not given), the figure is 101%; as for `CCOC(=O)[C@@H](C)C[C@H](Cc1ccccc1)NC(=O)c1csc([C@@H](C[C@H](C(C)C)N(C)C(=O)[C@H](CCC(C)C)NC(=O)[C@H]2CCCCN2C)OC(C)=O)n1`, -1.75% (active); as for `CCCCCCCOC(C(=O)OCCN(CC)CC)(c1ccccc1)c1ccccc1`, 98.2%.
To `C/C=C(\C)C(=O)O[C@@H]1C(O)[C@H]2OC(COC(=O)CCC(=O)CCCCCC[C@H](CCCCC)O[C@@H]3OC(C)[C@H](OC(C)=O)C(O)[C@H]3O2)[C@H]1OC(=O)/C=C/c1ccccc1` (stereo not given in full) belongs 0.295% (active).
For `O=C1CC2(CC3(Cl)C(Cl)=C(Cl)C2(Cl)C3(Cl)Cl)C(=O)O1` (stereo not given), the growth is 103%.
For the molecule `C=C1[C@@H](C)[C@H]2[C@H](Cc3ccccc3)NC(=O)[C@]23[C@@H](O)/C=C/[C@@](C)(O)C(=O)[C@@H](C)C/C=C/[C@H]3[C@@H]1O`, the growth was 80.5%.
For the molecule `COC(=O)[C@@H](C)C[C@H](Cc1ccccc1)NC(=O)c1csc([C@@H](C[C@H](C(C)C)N(C)C(=O)[C@H](C)NC(=O)[C@H]2CCCCN2C)OC(C)=O)n1`, the growth is -33% (active).
As for `O=[N+]([O-])c1cc(I)cc([N+](=O)[O-])c1`, the growth is 101%.
Turning to `O=C1C2CCC1C(N1CCCC1)CC2` (stereo not given), the growth was 96.8%.
In the case of `COc1ccc(/C(C)=C(\c2ccc(OCCN3CCOCC3)cc2)c2ccc(OC(=O)Cc3ccccc3)cc2)cc1`, the growth is 107%.
With `Cc1cc(N(CCCl)CCCl)ccc1/C=N\NC(=O)c1ccncc1`, the growth is 89.1%.
In the case of `Cc1cccc(N2CCN(C(C)C#N)CC2)c1` (stereo not given), the growth was 98.4%.
Consider `COc1cc2c(cc1OCCCn1c(-c3ccccn3)nc3ccccc31)N=C[C@@H]1CCCN1C2=O`, for which the growth was -23.6% (active).
For `COc1ccc(N(CC(=O)NCCC[Te]c2ccccc2)C(=O)CNC(=O)OC(C)(C)C)cc1`, the growth is 59.4%.
Regarding `NC(=O)c1c(Br)n(C2OC(CO)C(O)C2O)c2ncnc(N)c12` (stereo not given), the growth was 1.13% (active).
As for `Cc1ccc2c(C(C[N+](=O)[O-])c3cccs3)c(-c3ccccc3)[nH]c2c1` (stereo not given), the figure is -31.1% (active); as for `Clc1cccc(NCOOC2(OOCNc3cccc(Cl)c3)CCCCCC2)c1`, 105%.
As for `COP(=S)(N1CC1)N1CC1`, the figure is 105%; as for `O=C1NC(=O)C(=Cc2cn(C(=O)c3ccccc3)c3ccccc23)C(=O)N1`, 105%.
Turning to `Nc1cc2nc3ccccc3nc2cc1N`, the growth was 109%.
As for `Cc1c(NS(=O)(=O)c2ccccc2)ccc([N+](=O)[O-])c1Cl`, the figure is 39.8%.
